Data published in the supplement of paper PMC10498489.
The campaign covered roughly 2,300 compounds. About 330 (14%) showed activity.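 The calls were made as follows: active = median modified Z-score above 1.96; inactive = 1.96 or below.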 Only a sample is shown.

Test system: HepG2 Srxn1-GFP reporter cells (+30 nM CDDO-Me)
Test: Srxn1-GFP intensity median modified Z-score relative to plate median; higher = stronger NRF2 / oxidative stress reporter activation, active = hit call of the paper
Conditions: 10 µM; exposure time: 24h
Method in brief: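 HepG2 Srxn1-GFP BAC reporter cells (20,000 per well, 96-well plates) were co-exposed to an NRF2 activator at 30 nM and compound at 10 μM (≤0.1% DMSO) for 24 h in three replicate plates. After formaldehyde fixation and Hoechst staining, confocal images were analysed per cell for cytoplasmic GFP, excluding images with under 100 cells. The value is the median over replicates of the per-plate modified Z-score of GFP intensity. Scaling used 1.4826 × median absolute deviation.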

| SMILES | Srxn1-GFP intensity median modified Z-score |
| --- | --- |
| CCCc1cc(C(N)=S)ccn1 [euspeclibcmpd1165] | -0.267 (inactive) |
| NC[C@@H]1O[C@H](O[C@@H]2[C@@H](CO)OC(O[C@@H]3[C@@H](O)[C@H](N)C[C@H](N)[C@H]3OC3O[C@H](CN)[C@@H](O)[C@H](O)[C@H]3N)[C@@H]2O)[C@H](N)[C@@H](O)[C@@H]1O (stereo partly drawn) [euspeclibcmpd206] | 0.688 (inactive) |
| OC[C@H]1O[C@H](Oc2cc(O)cc(C=Cc3ccc(O)cc3)c2)[C@H](O)[C@@H](O)[C@@H]1O [euspeclibcmpd1401] | -0.514 (inactive) |
| O=C1CC(=O)c2ccccc2C1=O [euspeclibcmpd1562] | 9.54 (active) |
| NC(=O)C(c1ccccc1)(c1ccccc1)C1CCN(CCc2ccc3c(c2)CCO3)C1 (stereo not drawn) [euspeclibcmpd914] | -0.0168 (inactive) |
| N=C(N)c1ccc(N=NNc2ccc(C(=N)N)cc2)cc1 [euspeclibcmpd1093] | 0.338 (inactive) |
| O=C1OC2(c3ccc(O)cc3Oc3cc(O)ccc32)c2ccccc21 [euspeclibcmpd769] | 2.16 (active) |
| Cc1cccc(C(=O)O)c1O [euspeclibcmpd1013] | -0.315 (inactive) |
| CN=C(C[N+](=O)[O-])NCCSCc1ccc(CN(C)C)o1 [euspeclibcmpd2160] | -0.118 (inactive) |
| CC(=O)OC1C[C@@]2(C)C(C[C@@H](O)C3[C@]2(C)CC[C@H]2[C@H](C)[C@H](O)CC[C@]32C)C1=C(CCC=C(C)C)C(=O)O (some centres not stated) [euspeclibcmpd136] | -0.739 (inactive) |
| O=C(O)C1CSCN1 (configuration not stated) [euspeclibcmpd1135] | -0.116 (inactive) |
| O=C(O)CCCCCCCC(O)C(O)CCCCCCO (stereo not drawn) [euspeclibcmpd1577] | -0.245 (inactive) |
| COc1cc(C)c2c(c1C=O)Oc1c(c(C)c(O)c3c(O)oc(O)c13)OC2=O [euspeclibcmpd1947] | 0.6 (inactive) |
| NCCCCC(NC(CCc1ccccc1)C(=O)O)C(=O)N1CCCC1C(=O)O (configuration not stated) [euspeclibcmpd423] | 0.0552 (inactive) |
| O=c1c(-c2ccc(O)cc2)coc2c(C3O[C@H](CO)[C@@H](O)[C@H](O)[C@H]3O)c(O)ccc12 (some centres not stated) [euspeclibcmpd1715] | -0.564 (inactive) |
| CC(=O)CC(c1ccc([N+](=O)[O-])cc1)c1c(O)c2ccccc2oc1=O (configuration not stated) [euspeclibcmpd502] | -0.425 (inactive) |

| SMILES | Srxn1-GFP intensity median modified Z-score |
| --- | --- |
| CC(=O)O[C@@H]1C[C@@]2(C)C(CC[C@@H]2C(C)=O)C2CC=C3CC(=O)CC[C@]3(C)C21 (some centres not stated) [euspeclibcmpd1433] | 0.0291 (inactive) |
| CCOC(=O)O[C@]1(C(=O)COC(=O)CC)CCC2C3CC=C4CC(=O)C=C[C@]4(C)C3[C@@H](O)C[C@@]21C (stereo partly drawn) [euspeclibcmpd1145] | -0.25 (inactive) |
| COc1cc2oc3cc(OC)c(OC)c(C=CC(C)C)c3c(=O)c2c(O)c1CC=C(C)C [euspeclibcmpd1769] | -0.34 (inactive) |
| CC1(C)[C@@H]2CC[C@]1(C)C(=O)C2 [euspeclibcmpd42] | -0.12 (inactive) |
| O=C(O)/C=C/C=C/c1ccccc1 [euspeclibcmpd1620] | -0.147 (inactive) |
| OCCN1C[C@@H](O)[C@@H](O)C(O)C1CO (some centres not stated) [euspeclibcmpd679] | 0.73 (inactive) |
| CC(=O)[C@@]1(O)CCC2C3=CC(Cl)=C4CC(=O)C5CC5[C@]4(C)C3CC[C@@]21C (some centres not stated) [euspeclibcmpd1156] | -0.345 (inactive) |
| COc1cccc(-c2cc(=O)c3cc(OC)ccc3o2)c1 [euspeclibcmpd1659] | -0.339 (inactive) |
| Oc1ccc2c(c1)OC[C@]1(O)C=c3cc(O)c(O)cc3=C21 [euspeclibcmpd1461] | -0.856 (inactive) |
| CCOC(=O)CCC(=O)O[C@H]1[C@H](O[C@@H]2[C@@H](C)[C@H](O[C@H]3C[C@@](C)(OC)[C@@H](O)[C@H](C)O3)C(C)C(=O)O[C@H](CC)[C@@](C)(O)[C@H](O)C(C)C(=O)C(C)C[C@@]2(C)O)O[C@H](C)C[C@@H]1N(C)C (stereo partly drawn) [euspeclibcmpd114] | 0.427 (inactive) |
| COc1c2ccoc2nc2c(OC)c(OCC(O)C(C)(C)O)ccc12 (configuration not stated) [euspeclibcmpd1658] | 26 (active) |
| COC(=O)C1=C2C(=O)CC(C)C2C(O[C@@H]2O[C@H](CO)[C@@H](O)[C@H](O)[C@H]2O)OC1 (some centres not stated) [euspeclibcmpd2225] | -0.236 (inactive) |
| COC(=O)C(C)=CCC12OC(C)(C)C3CC(=CC4C(=O)c5c(OC)c6c(c(CC=C(C)C)c5OC431)OC(C)(CCC=C(C)C)C=C6)C2=O (stereo not drawn) [euspeclibcmpd2284] | 55.9 (active) |
| CN1CCC(=C2c3ccccc3CCc3sccc32)CC1 [euspeclibcmpd488] | 0.0303 (inactive) |
| CC1=CC(=O)C2C(C)(C)CCC[C@]2(C)[C@@]1(O)CCc1ccoc1 (some centres not stated) [euspeclibcmpd1719] | 17.2 (active) |
| CON=C(C(=O)NC1C(=O)N2C(C(=O)O)=C(COC(N)=O)CSC12)c1ccco1 (configuration not stated) [euspeclibcmpd2072] | -0.532 (inactive) |
